Results filed as inconclusive are left out. The source made the active and inactive calls. The call rests on the fitted dose curve; in most records, active means well fitted curve in the direction sought with a large enough effect; inconclusive means small, poorly fitted or top-dose-only effect, or another doubt; inactive means no such curve, though single readings can be large; an effect the other way counts as inactive or inconclusive.
Key:
MKL-2 = assay: qHTS assay to identify novel small-molecules to repurpose for Merkel cell carcinoma treatment (AID 1296009); conditions: MCC and control cell lines, CellTiter-Glo viability, 72 h; series mostly up to 46 µM; further: nearly all actives have a fitted effect of over 60% in size
Procedure, shortened: (§1)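 Cell viability, measured as CellTiter-Glo luminescence, was normalized between DMSO and no-cell wells. The cells had been exposed to 8- or 11-point compound dilutions for 72 hr at 37 degree celsius.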

UISO = assay: as above; conditions: MCC and control cell lines, CellTiter-Glo viability, 72 h; series mostly up to 46 µM
Procedure, shortened: as §1

WaGa = assay: as above; conditions: MCC and control cell lines, CellTiter-Glo viability, 72 h; series mostly up to 46 µM
Procedure, shortened: as §1

C33A = assay: Primary qHTS to identify gynecologic anti-cancer compounds using libraries of approved drugs and bioactive compounds (AID 1345084); conditions: Gynecologic cancer cell panel viability, ATPlite luminescence, 48 h; series mostly up to 57.5 µM; further: nearly all actives have a fitted effect of over 55% in size
Procedure, shortened: (§2)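 Cells, 1,000 per well, plated 16 h, then exposed 48 h at 37 C to compounds. Viability by ATPlite luminescence after 15 min at room temperature.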

CASKI = assay: as above; conditions: Gynecologic cancer cell panel viability, ATPlite luminescence, 48 h; series mostly up to 57.5 µM
Procedure, shortened: as §2

Es-2 = assay: as above; conditions: Gynecologic cancer cell panel viability, ATPlite luminescence, 48 h; series mostly up to 57.5 µM
Procedure, shortened: as §2

HeLa = assay: as above; conditions: Gynecologic cancer cell panel viability, ATPlite luminescence, 48 h; series mostly up to 57.5 µM
Procedure, shortened: as §2

Hek293T = assay: as above; conditions: Gynecologic cancer cell panel viability, ATPlite luminescence, 48 h, control line for the selectivity index; series mostly up to 57.5 µM
Procedure, shortened: as §2

CAOV3 = assay: as above; conditions: Gynecologic cancer cell panel viability, ATPlite luminescence, 48 h; series mostly up to 57.5 µM
Procedure, shortened: as §2

Measured: Potency
Potency means the concentration at half of the fitted maximal effect.

C#Cc1cccc(Nc2ncnc3cc(OC)c(OCCCCCCC(=O)NO)cc23)c1
active: MKL-2 0.105 µM | UISO 2.09 µM | WaGa 0.105 µM | C33A 3.55 µM | CASKI 6.31 µM | Es-2 10 µM | HeLa 6.31 µM

O=C(O)[C@H](Cc1c[nH]c2ccccc12)N1C(=O)c2ccccc2C1=O
inactive: MKL-2 | UISO | WaGa

O=C(NCCCNc1nc(Nc2cccc(NC(=O)N3CCCC3)c2)ncc1I)c1cccs1
inactive: MKL-2
active: UISO 16.6 µM | WaGa 9.35 µM

Nc1cc(C(F)(F)F)c(-c2cc(N3CCOCC3)nc(N3CCOCC3)n2)cn1
inactive: MKL-2
active: UISO 1.66 µM | C33A 15.8 µM | CASKI 3.55 µM | Es-2 6.31 µM | HeLa 3.98 µM | Hek293T 3.16 µM

O=C(O)Cn1nnc(-c2cc(N3CCC(Oc4cc(F)ccc4Br)CC3)no2)n1
not listed: Es-2 | CAOV3
inactive: all other assays above

Cc1c(CN2CCN(S(C)(=O)=O)CC2)sc2c(N3CCOCC3)nc(-c3cnc(N)nc3)nc12
active: MKL-2 0.118 µM | UISO 0.264 µM | C33A 1.58 µM | CASKI 0.708 µM | HeLa 2 µM | Hek293T 0.501 µM

CC(C)c1nn(-c2c(Cl)cccc2Cl)c2nc(Cc3ccc(OCCO)cc3)[nH]c(=O)c12
active: MKL-2 0.105 µM | UISO 0.105 µM | C33A 0.282 µM | CAOV3 0.158 µM | CASKI 0.501 µM

CC[C@@]1(O)C(=O)OCc2c1cc1n(c2=O)Cc2cc3cc(O)ccc3nc2-1
active: MKL-2 0.264 µM | UISO 0.0743 µM | WaGa 0.0187 µM | C33A 0.794 µM | CASKI 0.398 µM | Es-2 0.355 µM | Hek293T 1.26 µM

CCN(CC)CCNC(=O)c1ccc2nc(-c3ccccc3)c(-c3ccc(CN4CCC(n5c(=O)[nH]c6ccccc65)CC4)cc3)nc2c1
active: MKL-2 1.18 µM | UISO 16.6 µM | WaGa 7.43 µM
inactive: CASKI | Es-2 | HeLa

CC1(C)CCC(c2ccc(Cl)cc2)=C(CN2CCN(c3ccc(C(=O)NS(=O)(=O)c4ccc(N[C@H](CCN5CCOCC5)CSc5ccccc5)c(S(=O)(=O)C(F)(F)F)c4)cc3)CC2)C1
active: MKL-2 0.264 µM | WaGa 0.118 µM | CAOV3 12.6 µM | CASKI 14.1 µM
inactive: UISO | Es-2

COc1cc(Nc2ncc(F)c(Nc3ccc4c(n3)N(COP(=O)(O)O)C(=O)C(C)(C)O4)n2)cc(OC)c1OC
active: CASKI 17.8 µM | HeLa 3.55 µM
inactive: MKL-2 | UISO | WaGa

Cc1c(Cn2c(C)nc3c(C(=O)O)cc(N4CCOCC4)cc32)cccc1C(F)(F)F
not listed: CAOV3
inactive: all other assays above

COc1ccc(-c2cc3c(C)nc(N)nc3n(C3CCC(OCCO)CC3)c2=O)cn1 (stereo not given)
active: MKL-2 0.166 µM | UISO 0.166 µM | WaGa 2.09 µM | CASKI 1.41 µM | Es-2 2.51 µM | HeLa 7.94 µM | Hek293T 1.41 µM

COc1cc2c(cc1-c1c(C)noc1C)ncc1[nH]c(=O)n([C@H](C)c3ccccn3)c12
inactive: C33A | Hek293T
active: MKL-2 2.64 µM | UISO 14.8 µM | WaGa 5.9 µM | CASKI 3.98 µM

CNC(=O)c1c(F)cccc1Nc1nc(Nc2cc3c(cc2OC)CCN3C(=O)CN(C)C)nc2[nH]ccc12
active: MKL-2 5.9 µM | UISO 5.9 µM | WaGa 18.7 µM
not listed: CAOV3
inactive: all other assays above

CNc1nccc(-c2cccnc2Oc2cc(C(=O)Nc3cccc(C(F)(F)F)c3)ccc2C)n1
inactive: MKL-2 | UISO | WaGa | C33A | Hek293T

CNC(=O)c1ccc(-c2cnc3ncc(Cc4ccc5ncccc5c4)n3n2)cc1F
not listed: CAOV3
inactive: all other assays above

CCc1c2c(nc3ccc(O)cc13)-c1cc3c(c(=O)n1C2)COC(=O)[C@]3(O)CC
active: MKL-2 0.0418 µM | UISO 0.0209 µM | WaGa 0.0047 µM | CAOV3 0.251 µM | CASKI 0.126 µM | Hek293T 0.891 µM

c1ccc2c(CCNc3ccc(Nc4ccncc4)cc3)c[nH]c2c1
active: MKL-2 5.9 µM | UISO 13.2 µM | WaGa 7.43 µM
inactive: HeLa

Cc1cc(Nc2cc(N3CCN(C)CC3)nc(Sc3ccc(NC(=O)C4CC4)cc3)n2)n[nH]1
inactive: MKL-2 | UISO | C33A | Es-2

Cc1ccc(C(N)=O)cc1Nc1nccc(-c2cn(C(C)C)c3cnccc23)n1
active: MKL-2 20.9 µM | UISO 4.18 µM | C33A 3.16 µM | CASKI 17.8 µM | HeLa 25.1 µM | Hek293T 17.8 µM

Cc1cnc(Nc2ccc(F)cc2Cl)nc1-c1c[nH]c(C(=O)N[C@H](CO)c2cccc(Cl)c2)c1
active: MKL-2 14.8 µM | UISO 2.64 µM | CASKI 25.1 µM | Es-2 20 µM | HeLa 31.6 µM

O=C(O)CCCc1c[nH]c2ccccc12
not listed: CAOV3
inactive: all other assays above

COc1cccc2c(NCc3ccccc3)nc(-n3c(N)nc4ccccc43)nc12
active: MKL-2 4.69 µM | UISO 6.62 µM | WaGa 9.35 µM | C33A 28.2 µM | CASKI 25.1 µM | HeLa 25.1 µM

CC(C)c1cc(C(=O)N2Cc3ccc(CN4CCN(C)CC4)cc3C2)c(O)cc1O
active: UISO 0.469 µM | CAOV3 3.98 µM
inactive: MKL-2

CC(O)C1C(=O)N2C(C(=O)O)=C(SC3CNC(C(=O)N(C)C)C3)C(C)C12 (stereo not given)
not listed: WaGa
inactive: all other assays above

CNC(=O)c1nn(C)c2c1C(C)(C)Cc1cnc(Nc3ccc(N4CCN(C)CC4)cc3)nc1-2
active: MKL-2 5.26 µM | UISO 0.235 µM | WaGa 5.9 µM | C33A 0.631 µM | CASKI 15.8 µM | HeLa 2.82 µM | Hek293T 7.94 µM

COc1cc(C)c(Sc2cnc(NC(=O)c3ccc(CNC(C)C(C)C)cc3)s2)cc1C(=O)N1CCN(C(C)=O)CC1 (stereo not given)
active: UISO 18.7 µM
inactive: MKL-2 | C33A | Es-2 | Hek293T

O=C(c1cncc(Br)c1)N1CCC(N2CCCC2)CC1
not listed: CAOV3
inactive: all other assays above

CNC(=O)CN1CCC(Oc2cc3c(Nc4cccc(Cl)c4F)ncnc3cc2OC)CC1
inactive: MKL-2 | CAOV3 | Es-2 | HeLa | Hek293T
active: UISO 0.118 µM

COc1cc2c(Nc3ccc(NC(=O)c4ccccc4)cc3)ncnc2cc1OCCCN1CCOCC1
active: C33A 25.1 µM
inactive: MKL-2 | UISO | Es-2 | Hek293T

COc1ccc2c(OCc3nnc4ccc(-c5ccccc5)nn34)ccnc2c1
not listed: CAOV3
inactive: all other assays above

COc1cc(-c2nn(C3CCC(N4CCN(C(C)=O)CC4)CC3)c3ncnc(N)c23)ccc1NC(=O)c1cc2ccccc2n1C (stereo not given)
inactive: MKL-2 | C33A | Es-2 | HeLa | Hek293T
active: UISO 18.7 µM

COc1ccc(F)c(F)c1C(=O)c1cnc(NC2CCN(S(C)(=O)=O)CC2)nc1N
active: MKL-2 11.8 µM | UISO 2.96 µM | C33A 10 µM | CASKI 10 µM | Es-2 3.16 µM | HeLa 2.82 µM | Hek293T 3.55 µM

Nc1nccc(Oc2ccc(NC(=O)c3c[nH]cc(-c4ccc(F)cc4)c3=O)cc2F)c1Cl
inactive: C33A | CASKI | HeLa | Hek293T
active: MKL-2 14.8 µM | UISO 14.8 µM | WaGa 2.35 µM

CC(C)CC(=O)Nc1n[nH]c2c1CN(C(=O)C1CCN(C)CC1)C2(C)C
active: MKL-2 2.64 µM | UISO 5.26 µM | C33A 6.31 µM | Es-2 7.08 µM | HeLa 3.16 µM | Hek293T 3.98 µM

O=C(Nc1cn[nH]c1-c1nc2ccc(CN3CCOCC3)cc2[nH]1)NC1CC1
active: MKL-2 26.4 µM | UISO 8.33 µM | C33A 14.1 µM | CASKI 2 µM | Es-2 14.1 µM | Hek293T 7.94 µM

OCCCNc1cc(-c2ccnc(Nc3cccc(Cl)c3)n2)ccn1
inactive: CAOV3
active: MKL-2 0.296 µM | UISO 0.148 µM | C33A 0.562 µM | CASKI 0.398 µM | Es-2 0.224 µM | HeLa 0.158 µM | Hek293T 0.199 µM

CCn1nnc2c(N3CCOCC3)nc(-c3ccc(NC(=O)Nc4ccc(C(=O)N5CCN(C)CC5)cc4)cc3)nc21
active: MKL-2 0.0105 µM | UISO 0.0332 µM | CAOV3 0.316 µM | CASKI 0.251 µM | Es-2 1.12 µM | Hek293T 0.631 µM
inactive: C33A

Cc1cc(N2CCOCC2)cc2[nH]c(-c3c(NC[C@@H](O)c4cccc(Cl)c4)cc[nH]c3=O)nc12
inactive: MKL-2 | C33A | Es-2
active: UISO 1.32 µM

CNC(=O)c1ccccc1Nc1nc(Nc2ccc(N3CCOCC3)cc2OC)ncc1Cl
active: UISO 1.48 µM | CASKI 10 µM | HeLa 5.01 µM
inactive: MKL-2

O=C(O)C1(Cc2cccc(Nc3nccs3)n2)CCC(Oc2cccc(Cl)c2F)CC1 (stereo not given)
inactive: MKL-2 | C33A | CASKI | Es-2 | Hek293T
active: HeLa 6.31 µM

CCS(=O)(=O)c1cccc(-c2cc(C(=O)NC3CCN(C)CC3)c(C)c3[nH]c4ncc(C)cc4c23)c1
active: MKL-2 8.33 µM | UISO 2.35 µM | CASKI 2.82 µM | Es-2 12.6 µM | HeLa 1.58 µM | Hek293T 12.6 µM
